High-throughput results deposited in PubChem by several laboratories.
Hits are enriched below; roughly 7.8% of the tested compounds scored in any of these assays.
sEH inh – soluble epoxide hydrolase (human) inhibition | recombinant human sEH enzymatic activity assay | inhibition, % at 2 µM | 0.34% of 91,000 active; in the data active = inhibition above about 80%
PostGolgi yeast – growth inhibition of a yeast mutant, post-Golgi transport screen; post-Golgi transport phenotypic cell assay; inhibition, % at 10 µM; AID 739; 0.9% of 98,000 active;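 also: yeast cells grown in 1536-well plates; yeast grown about 18 h at 30C before absorbance read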
PostGolgi ctrl – inhibits growth of the yeast control strain; efflux-deficient yeast background strain, growth absorbance A615, 16 h; inhibition, % at 10 µM; 5% of 98,000 active; AID 738
sEH act – soluble epoxide hydrolase (human) activation | purified human sEH enzymatic activity, activator screen | activation, % at 2 µM | 0.04% of 91,000 active | AID 717 | P34913; in the data active = activation above about 37%
Cav32 inh – blocks human Cav3.2 T-type calcium channel; Cav3.2-expressing cells, Fluo-4 calcium fluorescence FDSS; active compounds read low; O95180; B-score at 10 µM; AID 449739; 4% of 100,000 active;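 active = single-dose well whose peak fluorescence ratio is a statistical outlier from its plate by either plate-standardised score or position-corrected B-score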
A number is an active result; – = inactive; · = not tested or not shown. Rule as the data show it, unless noted: active = inhibition above about 30%; inactive = the rest.

SMILES	sEH inh	PostGolgi yeast	PostGolgi ctrl	sEH act	Cav32 inh
COc1ccc(-c2cc3ccccc3n2CC(O)CN2CCC(C)CC2)cc1 (stereo not given)	·	·	·	·	–
COc1c(N2CCN(C(=S)Nc3ccc(F)cc3)C(C)C2)c(F)cc2c(=O)c(C(=O)O)cn(C3CC3)c12 (stereo not given)	–	–	–	–	3.6
CC1Sc2ccccc2N(CC(=O)N(C(C)C)C(C)C)C1=O (stereo not given)	–	–	–	–	–
Cc1cc2nc(SCC(=O)N(C)C)c3c(c2cc1C)CCCC3	–	–	31	–	–
O=C(CSc1nnnn1-c1ccccc1)CSc1nnnn1-c1ccccc1	·	–	–	·	–
COC(=O)c1ccc(COC(=O)c2ccccn2)cc1	–	–	–	–	–
CC1CCCC/C1=N\NS(=O)(=O)c1ccc(Br)cc1 (stereo not given)	–	–	–	–	–
Clc1ccc(-c2nnc3cccc(Cl)n23)c(Cl)c1	–	–	–	–	·
O=C(NCC1CCS(=O)(=O)C1)NCC1CCS(=O)(=O)C1 (stereo not given)	–	–	–	–	–
Cc1ccc(S(=O)(=O)C2(C(=O)N3CCN(C4CCCCC4)CC3)CC2)cc1	–	–	–	–	-5.19
COc1ccc(C(C(=O)NC2CCCC2)N(Cc2ccccc2)C(=O)CNC(=O)c2ccco2)cc1 (stereo not given)	–	–	–	–	–
Cc1ccc(NC(=O)N(C2CCCCC2)C(C)c2cccnc2)cc1C (stereo not given)	–	99	90	–	–
CCOC(=O)C(NC(C)=O)(Nc1ccc(S(=O)(=O)Nc2onc(C)c2C)cc1)C(F)(F)F (stereo not given)	–	34.8	–	–	–
COC(=O)c1sc(S(=O)(=O)N2CCC(C(=O)O)CC2)c(C(=O)OC)c1C	–	–	–	–	–
CCC(C)NC(=O)c1c(N)n(/N=C/c2ccccn2)c2nc3ccccc3nc12 (stereo not given)	–	–	37.4	–	–
Cc1ccc(SCC(=O)Nc2cccc(-c3nnc(-c4ccco4)o3)c2)cc1	–	–	–	–	–
C=CCc1ccccc1OCC(O)CN1CCN(c2ccccc2F)CC1 (stereo not given)	–	–	–	–	–
CCOC(=O)C1CCN(C(=O)C2CCN(S(=O)(=O)c3cccc4cccnc34)CC2)CC1	–	–	31.6	–	–
CC(Sc1ccsc1[N+](=O)[O-])C(=O)NCCc1ccc(Cl)cc1 (stereo not given)	–	70	34	–	–
CCC(CC)C(=O)Nc1cccc(C(=O)NCc2ccco2)c1	–	–	42	–	–
CN(Cc1ccccc1)C(=O)NC1CCCCC1	–	·	·	–	–
Cc1ccccc1NC(=O)C(=O)NCc1ccccn1	–	–	–	–	-4.5
CC1c2[nH]c3ccccc3c2CCN1C(=O)Nc1ccccc1 (stereo not given)	–	·	·	–	-12
CC1CC(C)CN(C(=O)c2ccc3c(=O)n(Cc4ccc5c(c4)OCO5)c(=S)[nH]c3c2)C1 (stereo not given)	84.6	–	35.8	–	–
CCOC(=O)C1=C(C)Nc2nc(SCC)nn2C1c1ccc(OC)cc1 (stereo not given)	–	–	–	–	–
SMILES	sEH inh	PostGolgi yeast	PostGolgi ctrl	sEH act	Cav32 inh
Cc1nc2nc(NCc3cccs3)nn2c(C)c1Cl	–	–	–	–	–
C=C1C(=O)O[C@@H]2[C@H]1[C@@H](OC(=O)/C(C)=C/C)C/C(C)=C\C(=O)/C=C(\C)[C@@H]2O	·	·	·	·	–
Cc1ccc(S(=O)(=O)N(C)CCCC(=O)N2CCN(C=O)CC2)cc1	–	–	–	–	–
CCOc1ccc(-c2onc(C(F)(F)F)c2-c2cscn2)c(O)c1	–	–	–	–	–
COc1cc(OC)cc(C(C(=O)NC2CCCCC2)N(C(=O)c2ccno2)c2ccccc2)c1 (stereo not given)	–	·	·	–	–
Cc1ccc(NC(=O)c2cc(S(=O)(=O)c3ccccc3)ccc2Cl)cc1	–	–	–	–	-5.39
CCN(CC)c1nc(OCCNC(=O)Nc2ccccc2)nc(N(CC)CC)n1	–	–	–	–	-10.3
COc1ccccc1C/C(N)=N/OC(=O)COc1ccc(C)cc1C	–	·	·	–	–
CCN(CC)c1ccc2c(Cl)cc(=O)oc2c1	–	–	30	–	–
CCC1CCc2c(sc(NC(=O)c3ccoc3C)c2C(N)=O)C1 (stereo not given)	–	–	30.3	–	–
COc1ccc(C)cc1NC(=O)CSc1nnc(COc2ccccc2)n1Cc1ccco1	–	–	–	–	·
CCOC(=O)Cc1ccc(NC(=O)c2ccc(C(C)(C)C)cc2)cc1	–	–	–	–	-8.09
CCO[C@@H]1OC(C(=O)Nc2ccccc2)=C[C@H](c2csc3ccccc23)[C@H]1CCCO	·	·	·	·	–
CCOC(=O)C1CCN(S(=O)(=O)c2c(C)n[nH]c2C)CC1	–	–	–	–	–
COc1ccc(/C=N/NC(=O)COc2ccccc2-c2ccccc2)cc1	–	–	56	–	–
CCNC(=O)n1nccc1C(C)Oc1ccc(Cl)cc1 (stereo not given)	–	–	–	–	–
O=C(CSC(=S)N1CCCCC1)Nc1nc(-c2ccccc2)c(-c2ccccc2)o1	–	–	–	–	-4
COc1ccc(C(=O)c2cnc(/N=C/N(C)C)s2)cc1	·	–	–	·	·
O=C(CCSc1nnc(-c2ccncc2)o1)Nc1ccc(Cl)cc1	·	102	99	·	·
Cc1nc(CSc2ccc(Cl)cc2)cc(NCc2ccccc2)n1	–	–	–	–	-8.3
CC1(C)C(=O)Nc2ccccc2N1C(=O)COC(=O)c1ccc(Cl)c(S(=O)(=O)NCc2ccccc2)c1	–	–	–	–	-3.75
CC(C)c1nc(SCC(=O)N2CCCc3ccccc32)c2c(=O)n(C)c(=O)n(C)c2n1	·	–	35	·	–
CCc1nnc(NC(=O)CSc2nnc(Cc3ccccc3)o2)s1	–	–	–	–	3.8
CCOc1ccc(OCCCC(=O)O)cc1	–	–	–	–	–
CCCCCCc1nnc(N)s1	–	–	–	–	–
SMILES	sEH inh	PostGolgi yeast	PostGolgi ctrl	sEH act	Cav32 inh
CCOC(=O)C1=C(CNCc2ccc(C)cc2)NC(=O)NC1c1ccc(OC)cc1 (stereo not given)	–	–	–	–	-4.7
O=S(=O)(Cc1ccccc1)N1CCCC(c2nc(-c3ccc(F)cc3)no2)C1 (stereo not given)	·	–	33	·	–
Cc1ccc(CN2CC(C(=O)Nc3ccc(S(=O)(=O)Nc4cc(C)nc(C)n4)cc3)CC2=O)cc1 (stereo not given)	–	–	32.5	–	–
Cc1ccc(COn2c(-c3ccc(Cl)cc3Cl)nc3ncccc32)cc1	–	–	64	–	-5.4
O=C(NC1CCCC1)c1cccc(NC(=O)c2ccco2)c1	–	–	–	–	–
COc1ccc2c(=O)c(-c3cnn(-c4ccccc4)c3)c(C)oc2c1	–	34.0	–	–	–
CCOC(=O)c1c(-c2ccccc2)oc2ccc(OC(C)=O)cc12	–	–	31.8	–	–
COc1cccc(-c2cc(C(F)(F)F)nc(NCc3ccco3)n2)c1	–	–	33	–	–
Cc1cc(C)c[n+](-c2nc([O-])sc2C=O)c1	–	–	–	–	–
